# Source: PubChem BioAssay (NCI)
# Compounds without any hit were thinned out: in the full panel of roughly 83,000, 20% have a hit.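 Growth was measured after 48 h exposure to one concentration of compound in 96-well plates. Values under 10 count as active.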 Unmarked numbers belong to inactive results. The source made the active and inactive calls.
# Columns and labels:
# Test in all cases: NCI-60 one-dose screen, 48 h (100 = growth as untreated, 0 = no growth, -100 = all killed)
# Details in all cases: 10 µM unless noted
# NCI-H23 lung = system: NCI-H23 lung
# NCI-H226 lung = system: NCI-H226 lung
# NCI-H322M lung = system: NCI-H322M lung
# HOP-62 NSCLC = system: HOP-62 NSCLC
# NCI-H460 lung = system: NCI-H460 lung
# HOP-92 NSCLC = system: HOP-92 NSCLC
# NCI-H522 lung = system: NCI-H522 lung
# A549/ATCC NSCLC = system: A549/ATCC NSCLC
# 786-0 renal = system: 786-0 renal
# COLO 205 colon = system: COLO 205 colon
# DU-145 prostate = system: DU-145 prostate
# K-562 leukemia = system: K-562 leukemia
# MALME-3M melanoma = system: MALME-3M melanoma
# MDA-MB-231 breast = system: MDA-MB-231 breast
# RXF 393 renal = system: RXF 393 renal
# SF-268 CNS = system: SF-268 CNS
# SF-295 CNS = system: SF-295 CNS
# SF-539 CNS = system: SF-539 CNS
# UACC-257 melanoma = system: UACC-257 melanoma
# M14 melanoma = system: M14 melanoma
Structure (SMILES),growth (NCI-H23 lung),growth (NCI-H226 lung),growth (NCI-H322M lung) [%],growth (HOP-62 NSCLC),growth (NCI-H460 lung),growth (HOP-92 NSCLC),growth (NCI-H522 lung),growth (A549/ATCC NSCLC),growth (786-0 renal),growth (COLO 205 colon),growth (DU-145 prostate),growth (K-562 leukemia),growth (MALME-3M melanoma),growth (MDA-MB-231 breast),growth (RXF 393 renal),growth (SF-268 CNS),growth (SF-295 CNS),growth (SF-539 CNS),growth (UACC-257 melanoma),growth (M14 melanoma)
CCCCc1n(Cc2ccc3ccccc3n2)cc[n+]1Cc1ccc2ccccc2c1,-1.01% (active),14.2%,30.6,17.4%,7.73% (active),-33.9% (active),-8.22% (active),27%,20.4%,-74.2% (active),25.1%,6.43% (active),-22.2% (active),-29.2% (active),-14.3% (active),19.3%,0.543% (active),14.3%,-32.7% (active),-16.9% (active)
C#C[C@@]1(O)[C@@H](CO)O[C@@H](n2ccc3c(N)ncnc32)[C@@H]1O,-20.7% (active),-54.4% (active),14.5,4.56% (active),0.612% (active),-15.8% (active),-18.4% (active),-19.4% (active),4.14% (active),-55.2% (active),3.75% (active),4.79% (active),-13.2% (active),-14.7% (active),-33.6% (active),9.98% (active),5.82% (active),8.04% (active),17.3%,-38.6% (active)
COC(=O)CCc1n(Cc2ccc3ccccc3c2)c2ccccc2[n+]1Cc1ccc2ccccc2c1,-7.39% (active),17.7%,36.6,19%,6.29% (active),-34.4% (active),-29.4% (active),38.3%,15.4%,-57.3% (active),28%,9.25% (active),-34.5% (active),-39.4% (active),23.7%,12.1%,13.1%,16.3%,-28.2% (active),-25.5% (active)
O=C1c2ccccc2C(=O)c2c1oc1c2c(=O)[nH]c2ccccc21,66%,78.5%,89.3,119%,68.3%,71.4%,54.8%,97.2%,102%,109%,82%,55.2%,124%,10.3%,97.2%,91%,92.7%,90.3%,112%,73.4%
COC(=O)/C=C1\SC(=Nc2cccc(OC)c2)N(CCc2c[nH]c3ccccc23)C1=O,67.9%,98.2%,76.8,53%,80.7%,46.6%,28.4%,61.4%,76.7%,75.8%,69.3%,40.8%,80.5%,66.1%,49.2%,82.8%,61.9%,83.4%,61.7%,64.9%
COC(=O)c1ccc(NC(=O)CSc2nc(-c3ccc(F)cc3)nc3ccccc23)cc1,81.7%,87.4%,89.5,75.5%,60.7%,77.7%,76.9%,86.1%,105%,93.8%,88.7%,81.2%,60.9%,58.3%,109%,75.8%,86.2%,96.9%,102%,70.2%
CCSc1nc(Cl)c(C#N)c(-c2ccc(F)cc2)n1,95.6%,94.3%,92,106%,103%,99%,92.8%,87.3%,98.9%,106%,104%,37.7%,106%,105%,103%,94.9%,97.7%,92.7%,93.8%,82.3%
CC(=O)OCC1SC(OC(C)=O)C(NC(=O)/C=C/CCl)C(OC(C)=O)C1OC(C)=O (stereo not given),99.7%,103%,109,117%,102%,105%,-9.03% (active),89.1%,124%,107%,104%,91.6%,99.6%,102%,108%,97.9%,111%,109%,83%,93.6%
